Screening data deposited in PubChem BioAssay by National Center for Advancing Translational Sciences (NCATS).
KCNH2 3.1 inh = blocks the human KCNH2 3.1 channel isoform; U2OS KCNH2 3.1, thallium flux FluxOr; hits give low values; activity change, % (tested at about 1.8 µM); hit rate 0.95% among 340,000;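 active = maximum activity change below -70%; inconclusive = maximum activity change from -70% to -50%; inactive = maximum activity change above -50%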;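 also: thallium influx rate constant from kinetic fluorescence after stimulation buffer; % is scaled to controls: 0 for no effect and ±100 for the full control effect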
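Steps: virus added to U2OS suspension (4 h, RT, dark); medium with 10% FBS added, cells plated, 37 C overnight; FluxOr/Red40 loading buffer 45 min RT; stimulation buffer, 2 min kinetic read; rate constant normalized.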
12-LOX inh = inhibitors of human 12S-lipoxygenase ALOX12 | purified 12hLO, xylenol orange hydroperoxide absorbance | Potency, µM (highest dose often 108 µM), for inactives: at the highest dose activity change, negative = inhibition, actives largely listed as inhibitors | hit rate 1.1% among 580,000 | AID 1671190; also: potency is read from the fitted curve at half-maximal effect; % is scaled to controls: 0 for no effect and ±100 for the full control effect
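Hydroperoxide product was detected by ferrous iron/xylenol orange as the 573 to 405 nm absorbance ratio. Arachidonic acid at 40 uM (final) was turned over for 30 min at room temperature by 150 nM human 12hLO, pH 7.0 Hepes buffer, after 15 min compound preincubation.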
KCNH2 WT inh = blocks the wildtype human KCNH2 potassium channel. U2OS, BacMam KCNH2, thallium flux FluxOr; hits give low values. AID 720551. activity change, % at 1.84 µM. Q12809. hit rate 0.37% among 340,000;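 active = maximum activity change below -70%; inconclusive = maximum activity change between -70% and -50%; inactive = maximum activity change above -50%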; also: % is scaled to controls: 0 for no effect and ±100 for the full control effect
Target sequence (Q12809 whole entry, looked up): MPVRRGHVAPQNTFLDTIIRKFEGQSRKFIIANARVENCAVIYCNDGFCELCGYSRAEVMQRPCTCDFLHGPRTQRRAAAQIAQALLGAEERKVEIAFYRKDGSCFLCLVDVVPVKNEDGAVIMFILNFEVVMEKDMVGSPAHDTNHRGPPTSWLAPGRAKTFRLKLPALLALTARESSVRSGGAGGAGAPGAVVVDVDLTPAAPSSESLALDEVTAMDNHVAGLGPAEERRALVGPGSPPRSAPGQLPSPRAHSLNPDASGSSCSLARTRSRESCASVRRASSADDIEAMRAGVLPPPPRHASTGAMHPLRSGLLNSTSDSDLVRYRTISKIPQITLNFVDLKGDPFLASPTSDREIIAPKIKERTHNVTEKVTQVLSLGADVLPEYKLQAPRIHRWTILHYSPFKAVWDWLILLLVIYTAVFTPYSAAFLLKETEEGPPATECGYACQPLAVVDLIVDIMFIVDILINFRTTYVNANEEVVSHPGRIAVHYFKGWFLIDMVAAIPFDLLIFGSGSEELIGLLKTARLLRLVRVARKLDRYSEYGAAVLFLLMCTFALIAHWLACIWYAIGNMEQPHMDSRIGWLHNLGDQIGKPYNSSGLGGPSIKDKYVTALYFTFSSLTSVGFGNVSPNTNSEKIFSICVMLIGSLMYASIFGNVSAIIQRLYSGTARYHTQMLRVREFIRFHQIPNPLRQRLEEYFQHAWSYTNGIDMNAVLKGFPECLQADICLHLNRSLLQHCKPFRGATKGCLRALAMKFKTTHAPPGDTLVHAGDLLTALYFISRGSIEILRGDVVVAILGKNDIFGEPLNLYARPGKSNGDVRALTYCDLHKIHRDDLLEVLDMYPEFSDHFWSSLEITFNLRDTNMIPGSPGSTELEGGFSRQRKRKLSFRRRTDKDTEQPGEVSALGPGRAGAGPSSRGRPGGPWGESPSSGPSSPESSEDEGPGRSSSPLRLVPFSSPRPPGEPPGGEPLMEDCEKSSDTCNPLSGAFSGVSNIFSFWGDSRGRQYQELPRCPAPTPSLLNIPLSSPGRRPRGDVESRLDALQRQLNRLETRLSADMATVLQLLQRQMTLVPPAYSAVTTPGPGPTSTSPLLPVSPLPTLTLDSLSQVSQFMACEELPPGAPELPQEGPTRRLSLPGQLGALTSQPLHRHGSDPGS
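U2OS cells were transduced with wild-type KCNH2 virus (2.03 x 10^8 / mL) for 4 h at room temperature, then cultured overnight at 37 C. Thallium flux was read with FluxOr dye. Rate constants were normalized to DMSO controls.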
A-T KAP1 phos = candidate therapy for ataxia-telangiectasia; F2112 A-T fibroblasts, KAP-1 phosphorylation AlphaLISA; neocarzinostatin DNA damage 30 min before lysis; Potency, µM (series often up to 57.5 µM), for inactives: at the top dose activation, most hits filed as activators; hit rate 0.19% among 320,000; also: potency is read from the fitted curve at half-maximal effect; % of control where 0% means no effect; nearly all actives have a fitted effect of over 45% in size
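hTERT-immortalized A-T patient fibroblasts (F2112), 500 cells/well in OPTI-MEM, 1% FBS, got compounds for 60 min, then NCS for 30 min at 37C. Lysates were then assayed for phospho-KAP-1 by AlphaLISA (anti-pKAP1 donor, anti-KAP1 acceptor beads), 6 hr at 25C.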
* hit, by the source's call; u = inconclusive; x = no result given; ! = repeats disagree; [ ] = remark or other dose. Only some compounds are listed: those with a hit (about 1.8% of all), similar ones and a draw of the others. Unless noted, calls follow the shape of the dose curve; as a rule, active = well fitted curve in the direction sought with a large enough effect; inconclusive = small, poorly fitted or top-dose-only effect, or another doubt; inactive = no such curve, though single readings can be large; an effect the other way counts as inactive or inconclusive.

SMILES	KCNH2 3.1 inh	12-LOX inh	KCNH2 WT inh	A-T KAP1 phos
COc1ccc(-c2coc3cc(O[C@@H]4O[C@H](CO)[C@@H](O)[C@H](O)[C@H]4O)ccc3c2=O)cc1	-151.3*	-1.3%	2.2	5.8%
CCN(CC)c1ccc(S(=O)(=O)N2CCOCC2)cc1NC(=O)CSc1nncs1	-186.6*	x	-215.2*	-4.4%
CCCNC(=O)C(C)OC(=O)c1ccc2[nH]c(C)c(C)c2c1 (centres undefined)	x	-8.2%	x	x
COc1cc(C(=O)NC(=S)NC(C)C)cc(OC)c1OC	-4.7	35.5µM*	0.4	0.3%
O=C(Nc1c(F)cc(F)cc1Br)c1cc(S(=O)(=O)N2CCN(c3ccccn3)CC2)ccc1F	-10.3	u	-1.3	-2.0%
Cc1ccc(C(C2=C(O)CC(C)(C)CC2=O)C2C(=O)CC(C)(C)CC2=O)s1 (centres undefined)	-5.4	u	0.8	-0.9%
CCOC(=O)c1ccccc1NC(=O)CSc1nnc(Cc2cccn2C)n1-c1ccc(F)cc1	-11.0	25.0%	-87.5*	-0.1%
O=[N+]([O-])c1ccc(OCC(O)CN(C2CCCCC2)C2CCCCC2)cc1 (centres undefined)	-106.3*	17.9%	-70.2*	-3.5%
COc1ccc(-c2sc3cc4c(cc3c2C#Cc2cncn2C)OCO4)cc1	4.8	5.6%	-6.6	4.3%
COc1ccccc1CNCc1ccc(C)cc1	5.4	1µM*	9.6	4.7%
CCOc1cccc2cc(C(=O)N3CCN(c4ccccc4C)CC3)c(=O)oc12	x	5.2%	x	x
Cc1ccc(S(=O)(=O)Nc2ccc3cc([N+](=O)[O-])ccc3c2[N+](=O)[O-])cc1	-25.5	22.4µM*	-0.5	x
S=c1nccc(-c2ccc(Cl)cc2)[nH]1	0.9	12.6µM*	-7.4	4.5%
CCc1ccc2[nH]c(=O)c(CN(Cc3nnnn3C3CCCC3)C3CCCCC3)cc2c1	-189.3*	-13.7%	-9.7	3.4%
CCc1ccc(S(=O)(=O)Nc2ccc(N3CCN(C)CC3)cc2)cc1	-7.3	u	12.3	-8.8%
Cc1ccc(N(CC(=O)N2CCc3ccccc3C2)S(C)(=O)=O)cc1Cl	x	-46.7%	x	x
CCOCCCNC(=O)c1nnn2cc(-c3ccccc3)[nH]c(=O)c12	x	17.8µM*	x	x
CC(C)(C)C(=O)NCC(=O)N1CCC(c2nc3ccccc3o2)CC1	x	2.5%	x	x
O=c1c(-c2ccc3c(c2)OCCO3)coc2cc(OC3OC(CO)C(O)C(O)C3O)ccc12 (centres undefined)	-6.4	0.0%	1.8	-36.4%
CC[C@@H]1CC=C[C@H]2[C@H]1C(=O)N(Cc1ccccc1)[C@H]2c1ccc(C(F)(F)F)cc1	-77.1*	-9.9%	-4.3	3.2%
COc1ccc(C2/C(=C(\O)c3ccc4c(c3)CC(C)O4)C(=O)C(=O)N2Cc2cccnc2)c(OC)c1 (centres undefined)	16.3	11.2µM*	-12.0	37.9%
CS(=O)(=O)Nc1cccc(-c2cc(NCc3ccccc3)ncn2)c1	x	11.2µM*	x	x
COc1ccc(C2=Nc3ccc(Br)cc3C(c3ccccc3)N2CC(=O)NN)cc1 (centres undefined)	-72.5*	-3.6%	-7.7	-6.8%
CN(C)CCCN(C(=O)c1ccc2c(c1)CCCC2)c1nc2ccc(F)cc2s1	-72.0*	u	u	-0.2%
CCC[n+]1c2ccccc2cc2ccccc21	9.9	u	-0.8	39.8µM*
SMILES	KCNH2 3.1 inh	12-LOX inh	KCNH2 WT inh	A-T KAP1 phos
Fc1ccc(CN2CCCCCC2)c(F)c1	-14.5	u	5.1	-4.8%
O=C(c1ccccc1)c1c2c(cc3sc4ccccc4[n+]13)-c1cccc3cccc-2c13	-32.5	31.6µM*	3.5	8.0%
O=C1S/C(=C\C=C\c2ccco2)C(=O)N1c1ccccc1	-18.3	28.2µM*	-5.5	2.7%
O=C(CN1CCN(C(=O)CNC(=O)c2ccc(-c3ccccc3)cc2)CC1)Nc1ccccc1Cl	-84.4*	9.0%	14.6	x
Cc1ccc2c(c1)N(CC(=O)NCCC1=CCCCC1)C(=O)c1cccnc1O2	-6.7	20µM*	-5.9	9.2%
O=C(c1n[nH]c(=O)c2ccccc12)N1CCCC1c1nc2ccccc2s1 (centres undefined)	x	-21.1%	x	x
Cc1csc(=O)n1CCC(=O)OCc1nnc(-c2ccccc2Cl)o1	2.6	132.9%	-85.5*	7.1%
CC(=O)Nc1cc(-c2cccc(C(=O)NCCN(C)C)c2)cn2c(-c3cccc(C(F)(F)F)c3)cnc12	x	-10.5%	x	x
COc1ccccc1NC(=O)c1c(C)nc2ccccc2c1C(=O)O	-5.8	14.1µM*	-5.9	-5.3%
O=C(C1CCCC1)N1CCC(c2noc(CO)n2)C1 (centres undefined)	x	23.7%	x	x
COc1ccc(C(CC(=O)c2ccc3c(c2)OCO3)C(=O)O)cc1OC (centres undefined)	-2.3	-12.8%	-9.9	x
Cc1ccc(CNC(=O)c2ccc3c(c2)CN(C2CCN(CC(C)C)CC2)CCO3)cc1	x	19.6%	x	x
COc1ccc(CCNC(=O)CSCc2ccc([N+](=O)[O-])cc2)cc1	6.1	-17.5%	1.8	-3.4%
CN(C)c1nc(Cl)nc(N(C#N)CCOc2ccccc2)n1	-83.2*	-10.7%	-1.9	-1.6%
